# HIF-2a inh: HIF-2a reporter inhibitors, primary screen, luminescence, 786-0 RCC cells | 786-0 RCC cells HIF-2a reporter, luciferase luminescence, overnight | inhibition, % at 18.8 µM | 360,000 tested, 0.72% active;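 active means inhibition of the luminescence signal of 40% or more relative to plate controls, in a single-dose primary screen at 18.75 µM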
# Shn3 3UTR inh: reduction of Shn3 3'UTR firefly luciferase signal, primary screen, Schnurri-3 inhibitor project, cell-based, Clone20 osteoblasts, set 2 | 360,000 tested, 0.52% active | Clone20 osteoblast Shn3 3'UTR firefly luciferase, 24 h | inhibition, % at 12.5 µM | AID 588674, 2011;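 active means mean inhibition of at least 75% with every replicate also reaching 75%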;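 further: 0% = median of neutral control wells and 100% = pilot-screen positive control compound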
# CF NFkB block: inhibitors of PAF-induced NF-kB signaling, primary screen, cell-based, GFP fluorescence, uHTS; KKLEB NF-kB-GFP reporter, GFP fluorescence overnight; inhibition, % at 5 µM; 360,000 tested, 0.86% active;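 active means at least 50% inhibition at 5 µM, scaled per plate between neutral and stimulator controls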;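 further: PAF is a Pseudomonas aeruginosa culture filtrate used as stimulus; plate controls were PAF-stimulated DMSO wells for no effect and unstimulated DMSO wells for full effect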
# Peg3 prom inh: Peg3 promoter-driven luciferase inhibitors, primary screen, cell-based, HeLa, luciferase luminescence; HeLa PEG-Prom luciferase reporter, overnight; inhibition, % at 20 µM; 360,000 tested, 1.7% active; AID 588405, 2011;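 active means inhibition of at least 50% at 20 µM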
# KKLEB cytotox: cytotoxicity in KKLEB CF airway cells, primary screen, cytotoxicity control for CF NF-kB inhibitor project, cell-based, uHTS, fluorescence assay plates; KKLEB CF airway cells viability, ATPlite luminescence, overnight; hits give low values; cells stimulated with P. aeruginosa culture filtrate; activity change (cytotoxicity), % at 5 µM; 360,000 tested, 0.36% active; AID 602141, 2011;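 active means corrected activity change at or below -50% at 5 µM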
# LMP1 NFkB inh: EBV LMP1-driven NF-kappaB luciferase reporter inhibitors, primary screen, cell-based, luminescence, single point; inhibition, % at 12.5 µM; 350,000 tested, 0.69% active; LMP1-induced NF-kappaB luciferase reporter cells; in the data active means inhibition above about 41%;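 further: 0% = neutral control wells and 100% = reference inhibitor control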
# Active calls of the source: *; u = inconclusive; x = no result given. Rows were chosen to be rich in hits. Some 2.9% of all compounds tested hit in one or more screens of this group.
SMILES,HIF-2a inh,Shn3 3UTR inh,CF NFkB block,Peg3 prom inh,KKLEB cytotox,LMP1 NFkB inh
ClCc1nc2ccccc2n1Cc1ccccc1,21,17,11,107*,0,16
CCc1ccc(OCC(=O)NC(=S)Nc2ccc(C(=O)O)cc2)cc1,18,-7,-4,2,-3,7
O=C(O)CCS(=O)(=O)c1nc(-c2cccs2)cc(C(F)(F)F)n1,5,-18,16,12,-1,-1
COc1ccc(/C=C2/SC(=S)N(CCCC(=O)Nc3cccc(O)c3)C2=O)cc1,56*,3,-17,-53,1,5
CC(C)CC1OC(C)Cc2[nH][nH]c(=O)c21 (centres undefined),10,x,x,x,x,x
CN(C)C1=NCCN1CCC1CCCCC1,3,11,-11,10,11,3
COc1ccc(-c2ccc(NC(=O)c3ccco3)cc2)nn1,-1,24,23,18,-35,57*
CCOCCCNC(=O)CN1C(=O)/C(=C\c2ccc(C)cc2)Sc2ccccc21,-33,3,-28,-71,17,69*
Cc1ccc(S(=O)(=O)N[C@H](C(=O)N2CCC(C(=O)N[C@@H](CC(=O)O)C(=O)O)CC2)C(C)C)cc1,16,27,-2,4,16,74*
O=C(Nc1ccc(F)cc1)c1nc[nH]c1C(=O)Nc1ccc([N+](=O)[O-])cc1,14,10,22,4,-29,1
COC(=O)c1cc(NC(=O)CN2C(=O)C(=O)N(C3CCCC3)C2=O)cc(C(=O)OC)c1,8,1,-12,0,19,4
CCOc1ccc(NC2CCN(C(C)=O)CC2)cc1,-7,-3,-21,-16,14,42*
CCn1c(=O)c2cc(C(=O)NCc3cccs3)sc2c2ccccc21,-20,-2,-28,4,0,52*
COc1ccccc1C(=O)N(CCC1CCCN1C)c1nc2ccccc2s1 (centres undefined),15,31,-2,-30,-16,2
CN(Cc1ccc(Cl)c(Cl)c1)C(=O)c1cccc(S(=O)(=O)N2CCN(Cc3ccccc3)CC2)c1,12,87*,-10,35,-4,7
OCCNc1ncnc2c1c(-c1ccccc1)c(-c1ccccc1)n2Cc1ccco1,21,6,17,7,-4,2
Cc1cc(C(=O)COc2cccnc2[N+](=O)[O-])c(C)n1-c1ccccc1F,50*,15,-18,44,1,u
CCOc1ccc2nc3cc(NCc4ccc(OC)cc4)ccc3c(N)c2c1,21,u,-22,93*,-5,-9
Cc1ccc(NC(=O)C2CCN(S(=O)(=O)c3ccc4c(c3)NC(=O)C(C)S4)CC2)cc1C (centres undefined),-14,88*,-4,-19,15,10
COc1cc2c3nnc(-c4ccc(F)cc4)c-3cn(Cc3ccccc3F)c2cc1OC,26,24,-63,110*,0,-10
COc1ccc(/C=C2\SC(=S)N(CCC(=O)Nc3cccc(O)c3)C2=O)cc1OC,19,-15,24,-28,-13,4
Cc1cc(CSc2ccccc2)ccc1NC(=O)c1ccc(C)c([N+](=O)[O-])c1,11,12,7,-2,-12,-1
CCOc1ccc(C(O)(c2ccccc2)C(CN2CCCC2)c2ccccc2)cc1 (centres undefined),12,13,-4,-6,6,9
CCOC(=O)C(=Cc1ccc(-n2ccnc2)cc1)C(=O)OCC,93*,75,71*,107*,-9,26
COc1ccc2cc(-c3ccccc3F)ncc2c1,-189,-59,-42,-315,-4,-12
SMILES,HIF-2a inh,Shn3 3UTR inh,CF NFkB block,Peg3 prom inh,KKLEB cytotox,LMP1 NFkB inh
Oc1ccc(Br)cc1-c1nc2cnccn2c1NC1CCCCC1,25,-9,35,18,-24,-20
O=C(NCCc1c[nH]c2ccccc12)C(=O)c1c[nH]c2ccccc12,-33,14,-12,-24,-5,-5
C/C(N)=C(/C#N)C(=O)COC(=O)CC12CC3CC(CC(C3)C1)C2,9,6,2,22,-26,1
CCOC1=C2[C@H](c3ccccc3)N(S(=O)(=O)c3ccc(C)cc3)C(C(C)(C)C)[C@H]2C(C#N)(C#N)C(C#N)(C#N)C1 (some centres undefined),49*,87*,67*,78*,-28,x
COc1cccc(C(=O)Nc2nnc(S(=O)(=O)N(C)Cc3ccccc3)s2)c1,7,0,20,55*,0,2
C=C1CCC[C@]2(C)C[C@H]3OC(=O)C(CN[C@@H](C)c4ccccc4)[C@H]3CC12 (some centres undefined),-12,18,13,1,4,-8
Cc1cc(Cl)ccc1C(=O)C1CCCN(C(=O)c2n[nH]c3c2CCCC3)C1 (centres undefined),-1,13,18,9,-7,-3
CC(c1ccon1)N(C)C(=O)CCc1nnc(C2(c3ccc(Cl)cc3)CCC2)o1 (centres undefined),-163,-11,15,-74,5,-9
CCc1ccc(/C=C2\SC(=S)N(CCCC(=O)Nc3nccs3)C2=O)cc1,37,26,13,4,-15,-9
COc1cc(C(=O)NC2CCCc3c2cnn3-c2ccccc2F)cc(OC)c1OC (centres undefined),11,89*,-10,13,-1,18
Cn1nnnc1SCC(=O)N1CCN(S(=O)(=O)c2ccc(Cl)cc2)CC1,17,26,-16,5,2,1
COCCNC(=O)C1Cc2c(ccc3ccccc23)O1 (centres undefined),-37,-35,-7,-16,-5,1
CCOc1cc2c(c3c1C(c1ccccc1)N(S(=O)(=O)c1ccc(C)cc1)C3)C(=O)C=CC2=O (centres undefined),68*,99*,56*,101*,-67*,x
COc1ccc(CN2CCC(N(CCc3ccccc3)Cc3ccccc3)CC2)c(OC)c1,19,89*,26,63*,-9,5
Cc1ccc(S(=O)(=O)N2CCN(C(=O)CSc3nnnn3C)C2)cc1,17,23,2,11,3,62*

# Compound activity: PubChem BioAssay, several laboratories
